The values that follow come from PubChem BioAssay (Tox21).

Records with an inconclusive call do not appear. Where a call stands in place of a potency, no number is given. Activity calls are given as the source filed them. The call rests on the fitted dose curve; in most records, active means well fitted cell-killing curve with a large enough effect in the repeat runs; inconclusive means weak or mixed curves, or effect the other way; inactive means flat fitted curve, though single readings scatter.

Test [1] can be described thus: cAMP Responsive Elements (CRE) small molecule antagonists, cell-based qHTS assay: qHTS cell viability counter screen (AID 2060913). Further: nearly all actives have a fitted effect of over 40% in size. The method, boiled down:
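CRE-bla HEK293T cells (2,000/well, 18 h) given compound plus NKH477 0.25 uM final for 3 h at 37C; viability counter-screen by CellTiter-Glo luminescence in same wells after 30 min.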
For orientation: In qHTS, concentration-response curves come from the screen itself.

Test [2] is described as follows: cAMP Responsive Elements (CRE) small molecule agonists, cell-based qHTS assay: qHTS cell viability counter screen (AID 2060914). Further: nearly all actives have a fitted effect of over 50% in size. The essentials: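 Luminescence read-out (CellTiter-Glo, 30 min RT) of ATP-based viability in CRE-bla HEK 293T cells, run in the same wells as the β-lactamase reporter assay after 3 h compound treatment at 37 °C.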

As to `CC(C)N(CCC(C(N)=O)(c1ccccc1)c1ccccn1)C(C)C` (stereo unspecified), the Potency entry in test [1] and in test [2] was “inactive” throughout.
Take `[O]=[Cr][O][Cr]=[O]`: the Potency result in test [1] and in test [2] was “inactive” in each case.
In the case of `Cc1nc(N(C)C)nc(OC(=O)N(C)C)c1C`, the Potency entry in test [1] and in test [2] was “inactive” throughout.
For the molecule `CCCN1CCC[C@@H]2Cc3[nH]ncc3C[C@H]21`, the Potency result in test [1] and in test [2] was “inactive” each time.
As to `c1ccc(P(c2ccccc2)c2ccccc2)cc1`, the Potency entry in test [1] and in test [2] was “inactive” in each case.
With `CNC(=O)O/N=C(\SC)C(=O)N(C)C`, the Potency result in test [1] and in test [2] was “inactive” throughout.
With `ClC1=C(Cl)C2(Cl)C(CBr)CC1(Cl)C2(Cl)Cl` (stereo unspecified), the Potency result in test [1] and in test [2] was “inactive” in each case.
Turning to `Nc1ccc([N+](=O)[O-])cc1Cl`, the Potency entry in test [1] and in test [2] was “inactive” in each case.
In the case of `CCCCSP(=O)(SCCCC)SCCCC`, the Potency result in test [1] and in test [2] was “inactive” throughout.
Take `CCCN(CC)CC1COC2(CCC(C(C)(C)C)CC2)O1` (stereo unspecified): the Potency result in test [1] and in test [2] was “inactive” in each case.
With `CCCN(CCC)N=O`, the Potency result in test [1] and in test [2] was “inactive” throughout.
As for `c1ccc(C2CO2)cc1` (stereo unspecified), the Potency result in test [1] and in test [2] was “inactive” throughout.
For the molecule `NC(=O)CI`, the Potency result in test [1] and in test [2] was “inactive” each time.
For `CCOP(=S)(OCC)SCSc1ccc(Cl)cc1`, the Potency entry in test [1] and in test [2] was “inactive” throughout.
With `O=C(O)COc1ccccc1`, the Potency entry in test [1] and in test [2] was “inactive” throughout.
Take `CN1[C@@H]2CC[C@H]1CC(OC(=O)c1cc(Cl)cc(Cl)c1)C2` (stereo partly specified): the Potency result in test [1] and in test [2] was “inactive” each time.
Consider `NCCOS(=O)(=O)O`, for which the Potency result in test [1] and in test [2] was “inactive” in each case.
Regarding `CC(=O)CCc1ccc2c(c1)OCO2`, the Potency entry in test [1] and in test [2] was “inactive” in each case.
As to `Cl/C=C/Cl`, the Potency result in test [1] and in test [2] was “inactive” throughout.
On to `OC(Cc1ccccc1Cl)(Cn1cncn1)C1(Cl)CC1` (stereo unspecified), for which the Potency entry in test [1] and in test [2] was “inactive” throughout.
With `CCc1cnc(C2=NC(C)(C(C)C)C(=O)N2)c(C(=O)O)c1` (stereo unspecified), the Potency result in test [1] and in test [2] was “inactive” throughout.
For the molecule `C[N+](C)(C)CC1CO1` (stereo unspecified), the Potency result in test [1] and in test [2] was “inactive” throughout.
Consider `CC(C)(C)OO`, for which the Potency entry in test [1] and in test [2] was “inactive” throughout.
In the case of `C/C=C/C=O`, the Potency entry in test [1] and in test [2] was “inactive” throughout.
For `CNC(=O)Oc1cccc(N=CN(C)C)c1`, the Potency entry in test [1] and in test [2] was “inactive” throughout.
For the molecule `O=NN1CCN(N=O)CC1`, the Potency entry in test [1] and in test [2] was “inactive” throughout.
Turning to `Cc1nnc(-c2ccccc2)c(=O)n1N`, the Potency result in test [1] and in test [2] was “inactive” each time.
In the case of `CCC/C(=N\OCC)C1=C(O)CC(CC(C)SCC)CC1=O` (stereo unspecified), the Potency result in test [1] and in test [2] was “inactive” each time.
For `ClCC(Cl)Cl`, the Potency result in test [1] and in test [2] was “inactive” in each case.
As to `Clc1ccc(Cl)c(Cl)c1`, the Potency result in test [1] and in test [2] was “inactive” in each case.
As for `CC(C)c1ccc(CO)cc1`, the Potency entry in test [1] and in test [2] was “inactive” each time.
For `O=C/C(Cl)=C(/Cl)C(=O)O`, the Potency result in test [1] and in test [2] was “inactive” in each case.
In the case of `CCOP(=S)(OCC)Oc1ncn(-c2ccccc2)n1`, the Potency result in test [1] and in test [2] was “inactive” each time.
Consider `ClCc1ccccc1Cl`, for which the Potency result in test [1] and in test [2] was “inactive” in each case.
As for `CC(C)(C)OOC(=O)c1ccccc1`, the Potency result in test [1] and in test [2] was “inactive” throughout.
As to `Nc1ccc(Oc2ccc(N)cc2)cc1`, the Potency entry in test [1] and in test [2] was “inactive” each time.
For the molecule `Oc1cccc(-c2ccccc2)c1`, the Potency result in test [1] and in test [2] was “inactive” in each case.
For the molecule `CC1=C2[C@H]3OC(=O)[C@@H](C)[C@@H]3CC[C@@]2(C)C=CC1=O`, the Potency result in test [1] and in test [2] was “inactive” in each case.
With `CC(C)(N)Cc1ccccc1Cl`, the Potency entry in test [1] and in test [2] was “inactive” throughout.
In the case of `CN(C)c1ccc(C(=O)c2ccc(N(C)C)cc2)cc1`, the Potency result in test [1] and in test [2] was “inactive” each time.
In the case of `COC(=O)C1=CCCN(C)C1`, the Potency result in test [1] and in test [2] was “inactive” in each case.
As to `CC(COc1ccc(Oc2ccccc2)cc1)Oc1ccccn1` (stereo unspecified), the Potency entry in test [1] and in test [2] was “inactive” each time.
For `C[N+]1(C)[C@@H]2CC[C@H]1CC(OC(=O)C(CO)c1ccccc1)C2` (stereo partly specified), the Potency result in test [1] and in test [2] was “inactive” in each case.
Take `Clc1ccc(-c2ccc(Cl)c(Cl)c2Cl)c(Cl)c1Cl`: the Potency entry in test [1] and in test [2] was “inactive” throughout.
Consider `CCNc1nc(Cl)nc(NC(C)(C)C#N)n1`, for which the Potency entry in test [1] and in test [2] was “inactive” in each case.
Turning to `CN(C)[C@@H]1C(=O)C(C(N)=O)=C(O)[C@@]2(O)C(=O)C3=C(O)c4c(O)cccc4[C@@](C)(O)[C@H]3[C@H](O)[C@@H]12`, the Potency entry in test [1] and in test [2] was “inactive” in each case.
Regarding `C(CCOCC1CO1)COCC1CO1` (stereo unspecified), the Potency result in test [1] and in test [2] was “inactive” in each case.
As to `COP(=O)(OC)O/C(=C\Cl)c1cc(Cl)c(Cl)cc1Cl`, the Potency result in test [1] and in test [2] was “inactive” throughout.
As to `COC(=O)C(Cl)C(=O)OC`, the Potency entry in test [1] and in test [2] was “inactive” in each case.
Turning to `CCCC[P+](CC)(CCCC)CCCC` (tested in a mixture with another compound), the Potency result in test [1] and in test [2] was “inactive” throughout.
Take `O=C(O)C1(c2ccc3c(c2)OC[C@H](Cc2ccc(-c4ccccc4)cc2)[C@H]3O)CCCC1`: the Potency result in test [1] and in test [2] was “inactive” each time.
On to `COC(=O)C(Br)CBr` (stereo unspecified), for which the Potency entry in test [1] and in test [2] was “inactive” in each case.
Turning to `COC(=O)c1c(C(F)F)nc(C(F)(F)F)c(C2=NCCS2)c1CC(C)C`, the Potency result in test [1] and in test [2] was “inactive” each time.
Consider `Cc1ccc(C(=O)Cl)cc1`, for which the Potency result in test [1] and in test [2] was “inactive” throughout.
Consider `Cc1cc(Cl)ccc1O`, for which the Potency result in test [1] and in test [2] was “inactive” in each case.
For the molecule `CCCC[N+](CCCC)(CCCC)CCCC`, the Potency result in test [1] and in test [2] was “inactive” in each case.
For the molecule `O=P(O)(O)CN(CP(=O)(O)O)CP(=O)(O)O`, the Potency entry in test [1] and in test [2] was “inactive” throughout.
For the molecule `CC(O)C#N` (stereo unspecified), the Potency result in test [1] and in test [2] was “inactive” in each case.
Regarding `O=[N+]([O-])c1ccccc1CCl`, the Potency result in test [1] and in test [2] was “inactive” each time.
In the case of `CNC(=O)Oc1ccccc1OC(C)C`, the Potency entry in test [1] and in test [2] was “inactive” each time.
In the case of `CC(C)=C[C@@H]1[C@@H](C(=O)OCc2coc(Cc3ccccc3)c2)C1(C)C`, the Potency entry in test [1] and in test [2] was “inactive” in each case.
As for `COc1cc(N)c(Cl)cc1C(=O)NC1CN2CCC1CC2` (stereo unspecified), the Potency entry in test [1] and in test [2] was “inactive” in each case.
`CCC(C)Cl` (stereo unspecified): the Potency result in test [1] and in test [2] was “inactive” in each case.
Turning to `Oc1ccc2[nH]cc(CCCCN3CC=C(c4ccccc4)CC3)c2c1`, the Potency entry in test [1] and in test [2] was “inactive” in each case.
As to `Cc1cc(Cl)ccc1OCC(=O)O`, the Potency result in test [1] and in test [2] was “inactive” in each case.
For the molecule `CCOS(C)(=O)=O`, the Potency entry in test [1] and in test [2] was “inactive” in each case.
Turning to `CCC(C)n1c(=O)[nH]c(C)c(Br)c1=O` (stereo unspecified), the Potency result in test [1] and in test [2] was “inactive” throughout.
For the molecule `c1ccc2c(c1)OCC(C1=NCCN1)O2` (stereo unspecified), the Potency result in test [1] and in test [2] was “inactive” each time.
